PubChem BioAssay (Tox21)
Values joined by “and” are separate entries in the source; they are usually repeats but may differ in a detail not shown here. Equal entries are not always repeated. Records with an inconclusive call do not appear. Entries that show only a call come without a potency. The source holds several records for some structures; these can differ, active in one and inactive in another. Active and inactive are the calls of the source. Unless noted, calls follow the shape of the full dose curve.

Columns and labels:
[1] = qHTS assay to identify small molecule agonists of the peroxisome proliferator-activated receptor delta (PPARd) signaling pathway - cell viability counter screen (AID 743211; active = well fitted curve in the direction sought with a large enough effect in the repeat runs; an effect the other way counts as inactive or inconclusive; also: nearly all actives have a fitted effect of over 55% in size)
Procedure, shortened: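 Tox21 library compounds, delivered in DMSO, were incubated 17 h with PPARd-bla HEK293H cells; cytotoxicity was taken from CellTiter-Glo luminescence read 30 min after reagent addition.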

[2] = qHTS assay to identify small molecule antagonists of the peroxisome proliferator-activated receptor delta (PPARd) signaling pathway - cell viability counter screen (AID 743213; active = well fitted curve in the direction sought with a large enough effect in the repeat runs; an effect the other way counts as inactive or inconclusive; also: nearly all actives have a fitted effect of over 50% in size; also: potency is read from the fitted curve at half-maximal effect)
Procedure, shortened: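 Cytotoxicity counter screen: CellTiter-Glo luminescence read 30 min after addition, in the same wells as the reporter assay. There, PPARd UAS-bla HEK293H cells (3000/well) were treated 17 h at 37 C with compound and 300 nM L165041.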

[3] = qHTS assay to identify small molecule agonists of the farnesoid-X-receptor (FXR) signaling pathway - cell viability counter screen (AID 743218; active = well fitted curve in the direction sought with a large enough effect in the repeat runs; an effect the other way counts as inactive or inconclusive; also: nearly all actives have a fitted effect of over 45% in size; also: potency is read from the fitted curve at half-maximal effect)
Procedure, shortened: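 Luminescence from CellTiter-Glo, read after 30 min at RT, reports viability of GeneBLAzer FXR-UAS-bla HEK 293T cells treated 16 h with compounds in the wells used for the beta-lactamase reporter.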

[4] = qHTS assay to identify small molecule antagonists of the farnesoid-X-receptor (FXR) signaling pathway - cell viability counter screen (AID 743221; active = well fitted cell-killing curve with a large enough effect in the repeat runs, not every such curve was filed as active; also: nearly all actives have a fitted effect of over 50% in size; also: potency is read from the fitted curve at half-maximal effect)
Procedure, shortened: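 Cytotoxicity is taken from ATP luminescence (CellTiter-Glo, 30 min, room temperature) in FXR-bla HEK 293T cells previously incubated 16 h at 37 C with compound and chenodeoxycholic acid at 50 uM final.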

[5] = qHTS assay to identify small molecule agonists of the vitamin D receptor (VDR) signaling pathway - cell viability counter screen (AID 743224; active = well fitted curve in the direction sought with a large enough effect in the repeat runs; an effect the other way counts as inactive or inconclusive; also: nearly all actives have a fitted effect of over 50% in size; also: potency is read from the fitted curve at half-maximal effect)
Procedure, shortened: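 Cytotoxicity counter screen: VDR-bla cells, 16 h compound exposure at 37C, 5% CO2; CellTiter-Glo luminescence, 30 min RT, same wells as bla read.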

[6] = qHTS assay to identify small molecule antagonists of the vitamin D receptor (VDR) signaling pathway - cell viability counter screen (AID 743225; active = well fitted curve in the direction sought with a large enough effect in the repeat runs; an effect the other way counts as inactive or inconclusive; also: nearly all actives have a fitted effect of over 50% in size)
Procedure, shortened: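 Same-well multiplex: following 16 h treatment of HEK 293T cells carrying a UAS-driven beta-lactamase reporter with compound and agonist (3 nM final), and a 2 h FRET substrate step, CellTiter-Glo was added and luminescence read after 30 min.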

[7] = qHTS assay to identify small molecule agonists of the NFkB signaling pathway - cell viability counter screen (AID 1159515); also: nearly all actives have a fitted effect of over 55% in size; also: potency is read from the fitted curve at half-maximal effect
Procedure, shortened: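 ME-180 NFkB-bla cells, 2,000/well; overnight attach; compound 5 hr, 37 C/5% CO2; LiveBLAzer substrate 1.5 hr RT; then CellTiter-Glo in same wells, 30 min RT, luminescence read.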

[8] = qHTS assay to identify small molecule agonists of the endoplasmic reticulum stress response signaling pathway - cell viability counter screen (AID 1159517)
Procedure, shortened: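 ESRE-bla HeLa cells (1,500/well) were plated overnight at 37 C and exposed to compounds for 5 hr. After the 2 hr beta-lactamase substrate read, CellTiter-Glo went into the same wells, and luminescence was read after 30 min at room temperature.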

[9] = qHTS assay to identify small molecule antagonists of the retinoid-related orphan receptor gamma (ROR-gamma) signaling pathway - cell viability counter screen (AID 1159520; active = well fitted curve in the direction sought with a large enough effect in the repeat runs; an effect the other way counts as inactive or inconclusive; also: nearly all actives have a fitted effect of over 50% in size; also: potency is read from the fitted curve at half-maximal effect)
Procedure, shortened: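 Cytotoxicity was read from cellular ATP (CellTiter-Glo luminescence) after 16 hr at 37 C with 1 uM doxycycline induction. The inducer was added 2 hr after compound transfer to Tet-on ROR gamma CHO cells.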

[10] = molecular target: Nuclear receptor ROR-gamma (Homo sapiens) (UniProt P51449); assay: qHTS assay to identify small molecule antagonists of the retinoid-related orphan receptor gamma (ROR-gamma) signaling pathway (AID 1159521; active = well fitted curve in the direction sought with a large enough effect in the repeat runs; an effect the other way counts as inactive or inconclusive; also: nearly all actives have a fitted effect of over 50% in size; also: potency is read from the fitted curve at half-maximal effect)
Procedure, shortened: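 Inducible-expression reporter assay: doxycycline (1 uM final) switched on RORγ in CHO cells bearing a ROR response element-luciferase construct, with test compounds present from 2 h beforehand. Decreased luminescence after 16 h defined antagonist activity.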

[11] = qHTS assay to identify small molecule agonists of the AP-1 signaling pathway - cell viability counter screen (AID 1159525); also: nearly all actives have a fitted effect of over 55% in size
Procedure, shortened: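 Intracellular ATP by Cell Titer Glo luminescence (30 min, RT) in the same ME-180 AP-1-bla wells after the 5 h compound exposure at 37 °C. Normalised to tetra n-octyl ammonium bromide and DMSO controls.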

[12] = qHTS assay to identify small molecule agonists of the AP-1 signaling pathway (AID 1159526); also: potency is read from the fitted curve at half-maximal effect
[13] = molecular target: Retinoic acid receptor RXR-alpha (Homo sapiens) (UniProt P19793); assay: qHTS assay to identify small molecule agonists of the RXR signaling pathway (AID 1159527); also: nearly all actives have a fitted effect of over 35% in size
Chain of Retinoic acid receptor RXR-alpha (Homo sapiens) (P19793 whole entry, looked up): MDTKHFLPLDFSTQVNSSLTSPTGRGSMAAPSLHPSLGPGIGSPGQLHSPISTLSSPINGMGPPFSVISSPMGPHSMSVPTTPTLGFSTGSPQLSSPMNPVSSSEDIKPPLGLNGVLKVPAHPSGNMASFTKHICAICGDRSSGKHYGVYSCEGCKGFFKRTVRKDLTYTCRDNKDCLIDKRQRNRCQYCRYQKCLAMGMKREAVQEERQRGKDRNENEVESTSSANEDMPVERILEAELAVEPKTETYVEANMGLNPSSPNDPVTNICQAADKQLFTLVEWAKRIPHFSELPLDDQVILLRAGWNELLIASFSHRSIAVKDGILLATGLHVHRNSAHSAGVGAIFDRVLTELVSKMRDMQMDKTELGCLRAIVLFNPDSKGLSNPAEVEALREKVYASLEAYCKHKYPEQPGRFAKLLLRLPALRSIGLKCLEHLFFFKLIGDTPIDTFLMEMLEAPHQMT
Procedure, shortened: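 Compounds in DMSO were added to RXR-alpha-UAS-bla HEK 293T cells kept in 2% charcoal-stripped serum, and incubated 16 hr at 37 C with 5% CO2. Reporter signal came from a 2 hr B/G FRET substrate step.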

[14] = molecular target: Bile acid receptor (Homo sapiens) (UniProt Q96RI1); assay: qHTS assay to identify small molecule antagonists of the farnesoid-X-receptor (FXR) signaling pathway (AID 743217; active = well fitted inhibition curve with a large enough effect in the signal ratio in the repeat runs, not every such curve was filed as active; the % refers to the signal ratio)
Chain of Bile acid receptor (Homo sapiens) (Q96RI1 whole entry, looked up): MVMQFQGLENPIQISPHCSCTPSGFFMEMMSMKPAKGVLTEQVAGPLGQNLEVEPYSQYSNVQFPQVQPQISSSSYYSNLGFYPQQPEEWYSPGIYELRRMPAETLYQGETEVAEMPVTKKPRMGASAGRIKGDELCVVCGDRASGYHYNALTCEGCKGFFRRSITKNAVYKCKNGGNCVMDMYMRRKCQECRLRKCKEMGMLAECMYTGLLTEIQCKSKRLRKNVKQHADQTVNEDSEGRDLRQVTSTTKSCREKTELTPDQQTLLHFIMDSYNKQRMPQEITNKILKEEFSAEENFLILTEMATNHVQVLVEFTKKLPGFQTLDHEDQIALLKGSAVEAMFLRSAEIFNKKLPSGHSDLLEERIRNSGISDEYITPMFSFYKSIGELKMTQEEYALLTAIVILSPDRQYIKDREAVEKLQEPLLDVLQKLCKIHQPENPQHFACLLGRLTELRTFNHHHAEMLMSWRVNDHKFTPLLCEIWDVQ
Procedure, shortened: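 Read-out: beta-lactamase FRET fluorescence (LiveBLAzer B/G substrate, 2 h, room temperature) in GeneBLAzer FXR-UAS-bla HEK 293T cells. Compounds were co-dosed with 50 uM chenodeoxycholic acid (final) and incubated 16 h at 37 °C.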

[15] = molecular target: Bile acid receptor (Homo sapiens) (UniProt Q96RI1); assay: qHTS assay to identify small molecule agonists of the farnesoid-X-receptor (FXR) signaling pathway (AID 743220; active = well fitted activation curve with a large enough effect in the signal ratio in the repeat runs, not every such curve was filed as active; the % refers to the signal ratio)
Procedure, shortened: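 FXR-UAS-bla HEK 293T cells carrying a UAS-driven beta-lactamase reporter were plated for 5 h at 37C/5% CO2, then exposed to DMSO-dissolved Tox21 10K compounds for 16 h at 37C. A LiveBLAzer B/G FRET substrate was loaded for 2 h at room temperature before fluorescence reading.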

[16] = molecular target: Vitamin D3 receptor (Homo sapiens) (UniProt P11473); assay: qHTS assay to identify small molecule agonists of the vitamin D receptor (VDR) signaling pathway (AID 743222)
Chain of Vitamin D3 receptor (Homo sapiens) (P11473 whole entry, looked up): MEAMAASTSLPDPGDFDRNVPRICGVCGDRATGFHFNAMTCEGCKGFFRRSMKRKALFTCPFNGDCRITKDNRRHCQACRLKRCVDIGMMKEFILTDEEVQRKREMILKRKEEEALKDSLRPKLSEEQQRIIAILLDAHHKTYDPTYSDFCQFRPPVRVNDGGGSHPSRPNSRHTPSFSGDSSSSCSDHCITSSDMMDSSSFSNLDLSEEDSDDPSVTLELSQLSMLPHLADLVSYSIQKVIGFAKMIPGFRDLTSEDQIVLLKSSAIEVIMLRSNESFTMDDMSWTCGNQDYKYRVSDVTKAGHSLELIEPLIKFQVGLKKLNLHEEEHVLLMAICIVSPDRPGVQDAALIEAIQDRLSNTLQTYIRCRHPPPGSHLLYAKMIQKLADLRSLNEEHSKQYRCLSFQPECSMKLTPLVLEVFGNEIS
Procedure, shortened: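 Beta-lactamase reporter readout (LiveBLAzer B/G FRET, 2 h RT) in VDR-bla cells after 16 h compound treatment at 37C, 5% CO2; cells pre-incubated 4 h before pin transfer of DMSO solutions.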

[17] = molecular target: Vitamin D3 receptor (Homo sapiens) (UniProt P11473); assay: qHTS assay to identify small molecule antagonists of the vitamin D receptor (VDR) signaling pathway (AID 743223; active = well fitted inhibition curve with a large enough effect in the signal ratio in the repeat runs, not every such curve was filed as active; the % refers to the signal ratio)
Procedure, shortened: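 Quantitative HTS in VDR-bla reporter cells stimulated with 1alpha,25-dihydroxyvitamin D3, 3 nM final. Compound exposure 16 h, 37C, 5% CO2. Read-out: beta-lactamase FRET substrate fluorescence, 2 h RT.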

[18] = molecular target: Peroxisome proliferator-activated receptor delta (Homo sapiens) (UniProt Q03181); assay: qHTS assay to identify small molecule agonists of the peroxisome proliferator-activated receptor delta (PPARd) signaling pathway (AID 743212)
Chain of Peroxisome proliferator-activated receptor delta (Homo sapiens) (Q03181 whole entry, looked up): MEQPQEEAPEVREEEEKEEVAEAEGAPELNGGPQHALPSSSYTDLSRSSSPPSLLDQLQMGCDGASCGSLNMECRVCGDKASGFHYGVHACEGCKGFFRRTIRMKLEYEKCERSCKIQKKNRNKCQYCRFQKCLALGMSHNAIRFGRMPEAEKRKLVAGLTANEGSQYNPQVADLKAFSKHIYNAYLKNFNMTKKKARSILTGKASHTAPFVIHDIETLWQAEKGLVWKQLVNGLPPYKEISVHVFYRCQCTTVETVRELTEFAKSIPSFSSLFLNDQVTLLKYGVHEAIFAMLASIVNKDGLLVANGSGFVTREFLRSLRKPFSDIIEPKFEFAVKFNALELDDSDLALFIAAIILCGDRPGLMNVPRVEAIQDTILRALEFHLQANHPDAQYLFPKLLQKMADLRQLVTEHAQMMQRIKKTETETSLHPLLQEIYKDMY
Procedure, shortened: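 Beta-lactamase reporter readout: a ratiometric FRET signal from the LiveBLAzer substrate after 2 h at room temperature. Compound exposure at 37 °C in PPARδ-bla HEK293H cells driven by an upstream activator sequence.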

[19] = molecular target: Peroxisome proliferator-activated receptor delta (Homo sapiens) (UniProt Q03181); assay: qHTS assay to identify small molecule antagonists of the peroxisome proliferator-activated receptor delta (PPARd) signaling pathway (AID 743215; active = well fitted inhibition curve with a large enough effect in the signal ratio in the repeat runs, not every such curve was filed as active; the % refers to the signal ratio;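 also: cells stimulated with agonist L165041 at 300 nM final during compound exposure; series mostly up to about 62 µM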)
Procedure, shortened: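 HEK293H GeneBLAzer PPARd UAS-bla reporter cells; cpd + L165041 300 nM final, 17 h 37 C; LiveBLAzer B/G FRET substrate 2 h RT; fluorescence intensity read-out. Antagonist mode.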

SMILES	Potency [1]	Potency [2]	Potency [3]	Potency [4]	Potency [5]	Potency [6]	Potency [7]	Potency [8]	Potency [9]	Potency [10]	Potency [11]	Potency [12]	Potency [13]	Potency [14]	outcome [15]	outcome [16]	outcome [17]	outcome [18]	outcome [19]	activity, negative = cytotoxicity [9]
C=C1C[C@H]2[C@@H]3C=C(C)C4=CC(=O)CC[C@]4(C)[C@H]3CC[C@]2(C)[C@@]1(OC(C)=O)C(C)=O	inactive	inactive	inactive	inactive	inactive	inactive	inactive	inactive	inactive	inactive	inactive	inactive	inactive							
CCCOCCO	inactive	inactive		inactive	inactive	inactive	inactive	inactive	inactive		inactive	inactive		inactive	inactive	inactive	inactive			
CC(=O)[C@@]1(O)CC[C@H]2[C@@H]3C[C@H](C)C4=CC(=O)C=C[C@]4(C)[C@@]3(F)[C@@H](O)C[C@@]21C	inactive	inactive		inactive	inactive	inactive	inactive	inactive	inactive		inactive	inactive	inactive	inactive	inactive	inactive	inactive	inactive		
CCC/C=C/C=O	inactive	inactive		inactive	inactive	inactive	inactive	inactive	inactive	inactive	inactive	inactive						inactive		
CCCCCC1C(=O)CCC1CC(=O)OC (stereo not drawn)	inactive	inactive	inactive		inactive		inactive		inactive		inactive	inactive	inactive			inactive	inactive	inactive	inactive	
COC(=O)c1ccc(C)cc1	inactive	inactive	inactive		inactive	inactive	inactive	inactive	inactive	inactive	inactive	inactive		inactive	inactive	inactive	inactive	inactive	inactive	
NCCN	inactive			inactive	inactive	inactive	inactive	inactive	inactive		inactive	inactive	inactive					inactive	inactive	
OCCNCCO	inactive	inactive		inactive	inactive	inactive	inactive	inactive	inactive		inactive	inactive				inactive	inactive	inactive	inactive	
Clc1ccc(Sc2cc(Cl)c(Cl)cc2Cl)cc1	inactive	inactive	inactive		inactive		inactive	inactive	inactive	inactive	inactive	inactive	inactive			inactive	inactive			
CCC(=O)O[C@H]1[C@H](O[C@@H]2[C@@H](C)[C@H](O[C@H]3C[C@@](C)(OC)[C@@H](O)[C@H](C)O3)[C@@H](C)C(=O)O[C@H](CC)[C@@](C)(O)[C@H](O)[C@@H](C)C(=O)[C@H](C)C[C@@]2(C)O)O[C@H](C)C[C@@H]1N(C)C	inactive	23 µM (active) and inactive	32.5 µM (active) and inactive	32.5 µM (active) and inactive	36.4 µM (active) and inactive	inactive	36.4 µM (active) and inactive	inactive	inactive	inactive	inactive	inactive				inactive				
O=[Se](O)O	inactive	inactive	inactive		inactive	inactive	inactive		54.5 µM (active)	1.65 µM (active)	inactive	inactive and 5.28 µM (active)						inactive	inactive	-10.3% [at 19 µM] (inactive)
Nc1ccc2c(c1)C(=O)c1ccccc1C2=O	inactive	inactive	inactive	inactive	inactive	inactive	inactive			inactive	inactive	inactive	inactive					inactive	inactive	
Cc1ccc(N)c([N+](=O)[O-])c1	inactive	inactive	inactive		inactive	inactive	inactive		inactive	inactive	inactive	inactive	inactive			inactive	inactive	inactive	inactive	
